Residue numbers refer to the chain shown, from its start.
B1: ACGCCCCA (ssRNA)
RNA 1: GAGUUCUACAGUCCGACGAUCCCAACACGCCCCACACCUGGAAUUCUCGGGUGCCAA
RNA 2: UGGAGUGUGACAAUGGUGUUUG
DNA 1: GATCGTCGGACTGTAGAACTC
DNA 2: TTGGCACCCGAGAATTCCA
modifications: constant regions annealed to DNA blockers; guide miR-122 5' phosphate
B2: ATATTCCA (ssRNA)
RNA 1: B1 RNA 1 with C28U, G29A, C30U, C31U
RNA 2: UGGAGUGUGACAAUGGUGUUUG
DNA 1: GATCGTCGGACTGTAGAACTC
DNA 2: TTGGCACCCGAGAATTCCA
modifications: constant regions annealed to DNA blockers; guide miR-122 5' phosphate
B3: GCACCTTA (ssRNA)
RNA 1: B1 RNA 1 with A27G, G29A, C32U, C33U
RNA 2: UGGAGUGUGACAAUGGUGUUUG
DNA 1: GATCGTCGGACTGTAGAACTC
DNA 2: TTGGCACCCGAGAATTCCA
modifications: constant regions annealed to DNA blockers; guide miR-122 5' phosphate
B4: GTGTCCCA (ssRNA)
RNA 1: B1 RNA 1 with A27G, C28U, C30U
RNA 2: UGGAGUGUGACAAUGGUGUUUG
DNA 1: GATCGTCGGACTGTAGAACTC
DNA 2: TTGGCACCCGAGAATTCCA
modifications: constant regions annealed to DNA blockers; guide miR-122 5' phosphate
B5: GCGTCCCA (ssRNA)
RNA 1: B1 RNA 1 with A27G, C30U
RNA 2: UGGAGUGUGACAAUGGUGUUUG
DNA 1: GATCGTCGGACTGTAGAACTC
DNA 2: TTGGCACCCGAGAATTCCA
modifications: constant regions annealed to DNA blockers; guide miR-122 5' phosphate
B6: GCGCTCCA (ssRNA)
RNA 1: B1 RNA 1 with A27G, C31U
RNA 2: UGGAGUGUGACAAUGGUGUUUG
DNA 1: GATCGTCGGACTGTAGAACTC
DNA 2: TTGGCACCCGAGAATTCCA
modifications: constant regions annealed to DNA blockers; guide miR-122 5' phosphate
B7: GTACCTCA (ssRNA)
RNA 1: B1 RNA 1 with A27G, C28U, G29A, C32U
RNA 2: UGGAGUGUGACAAUGGUGUUUG
DNA 1: GATCGTCGGACTGTAGAACTC
DNA 2: TTGGCACCCGAGAATTCCA
modifications: constant regions annealed to DNA blockers; guide miR-122 5' phosphate
B8: GCGTTTCA (ssRNA)
RNA 1: B1 RNA 1 with A27G, C30U, C31U, C32U
RNA 2: UGGAGUGUGACAAUGGUGUUUG
DNA 1: GATCGTCGGACTGTAGAACTC
DNA 2: TTGGCACCCGAGAATTCCA
modifications: constant regions annealed to DNA blockers; guide miR-122 5' phosphate
B9: GCGCCTTA (ssRNA)
RNA 1: B1 RNA 1 with A27G, C32U, C33U
RNA 2: UGGAGUGUGACAAUGGUGUUUG
DNA 1: GATCGTCGGACTGTAGAACTC
DNA 2: TTGGCACCCGAGAATTCCA
modifications: constant regions annealed to DNA blockers; guide miR-122 5' phosphate
B10: ACGTCCCA (ssRNA)
RNA 1: B1 RNA 1 with C30U
RNA 2: UGGAGUGUGACAAUGGUGUUUG
DNA 1: GATCGTCGGACTGTAGAACTC
DNA 2: TTGGCACCCGAGAATTCCA
modifications: constant regions annealed to DNA blockers; guide miR-122 5' phosphate

Molecular target: AGO2 WT (phosphosite mutant background) (Homo sapiens, UniProt Q9UKV8 1-859, S387D;S824A;S828D;S831D;S834A)
Experiment: RNA Bind-n-Seq (nitrocellulose filter binding and sequencing); miR-122 guide loaded in AGO2; 60 min incubation; 30 mM Tris pH 8.0, 100 mM potassium acetate, 2 mM magnesium acetate, 0.5 mM TCEP, 0.005% NP-40, 0.01 mg/ml yeast tRNA; 3 nM AGO2-miR-122, 100 nM RNA library; 60; high values mean tight binding
Conditions: protein: recombinant; tags: His6 (N-terminal, pFastBac HTA)
How it was run: (§1)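 His-tagged AGO2 was expressed in Sf9 insect cells by baculovirus, loaded with a synthetic guide RNA, and purified by Ni-NTA and a biotinylated capture oligo. Bound RNA was extracted, reverse-transcribed, barcode-amplified and Illumina-sequenced. Fold enrichment is each sequence's read fraction divided by its input-library read fraction.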

Chain of AGO2 WT (phosphosite mutant background) (Q9UKV8 whole entry S387D/S824A/S828D/S831D/S834A): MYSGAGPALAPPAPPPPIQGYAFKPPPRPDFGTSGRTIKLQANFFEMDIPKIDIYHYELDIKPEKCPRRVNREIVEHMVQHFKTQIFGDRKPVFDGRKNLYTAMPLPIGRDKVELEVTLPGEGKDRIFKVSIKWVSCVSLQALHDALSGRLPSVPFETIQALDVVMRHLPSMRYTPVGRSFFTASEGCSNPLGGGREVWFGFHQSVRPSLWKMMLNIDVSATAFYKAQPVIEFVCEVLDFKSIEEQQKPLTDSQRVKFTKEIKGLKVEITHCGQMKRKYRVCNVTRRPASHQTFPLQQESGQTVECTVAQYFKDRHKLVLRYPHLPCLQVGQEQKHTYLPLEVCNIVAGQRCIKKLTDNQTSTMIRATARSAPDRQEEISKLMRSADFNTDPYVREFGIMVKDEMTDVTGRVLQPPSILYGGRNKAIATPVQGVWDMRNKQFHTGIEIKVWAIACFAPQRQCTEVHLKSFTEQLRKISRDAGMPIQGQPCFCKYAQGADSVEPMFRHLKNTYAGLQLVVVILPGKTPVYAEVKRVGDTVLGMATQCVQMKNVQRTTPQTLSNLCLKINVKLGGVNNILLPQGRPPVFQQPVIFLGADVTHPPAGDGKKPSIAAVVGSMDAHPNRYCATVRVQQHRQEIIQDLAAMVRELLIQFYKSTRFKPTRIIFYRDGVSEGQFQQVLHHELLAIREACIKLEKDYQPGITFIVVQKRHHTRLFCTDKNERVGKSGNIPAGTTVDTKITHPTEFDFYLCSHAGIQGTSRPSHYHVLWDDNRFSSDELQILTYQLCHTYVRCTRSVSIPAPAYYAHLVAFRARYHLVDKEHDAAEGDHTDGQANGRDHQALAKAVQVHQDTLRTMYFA

Row | Binder | binding signal
1 | B1 | 0.123 fold enrichment over input
2 | B2 | 0.121 fold enrichment over input
3 | B3 | 0.132 fold enrichment over input
4 | B4 | 0.125 fold enrichment over input
5 | B5 | 0.126 fold enrichment over input
6 | B6 | 1.63 fold enrichment over input
7 | B7 | 0.149 fold enrichment over input
8 | B8 | 0.125 fold enrichment over input
9 | B9 | 0.125 fold enrichment over input
10 | B10 | 0.127 fold enrichment over input

Molecular target: AGO2 L192P (Homo sapiens, UniProt Q9UKV8 1-859, L192P;S387D;S824A;S828D;S831D;S834A)
Experiment: as above
Conditions: protein: recombinant; tags: His6 (N-terminal, pFastBac HTA)
How it was run: as §1

Chain of AGO2 L192P (Q9UKV8 whole entry L192P/S387D/S824A/S828D/S831D/S834A): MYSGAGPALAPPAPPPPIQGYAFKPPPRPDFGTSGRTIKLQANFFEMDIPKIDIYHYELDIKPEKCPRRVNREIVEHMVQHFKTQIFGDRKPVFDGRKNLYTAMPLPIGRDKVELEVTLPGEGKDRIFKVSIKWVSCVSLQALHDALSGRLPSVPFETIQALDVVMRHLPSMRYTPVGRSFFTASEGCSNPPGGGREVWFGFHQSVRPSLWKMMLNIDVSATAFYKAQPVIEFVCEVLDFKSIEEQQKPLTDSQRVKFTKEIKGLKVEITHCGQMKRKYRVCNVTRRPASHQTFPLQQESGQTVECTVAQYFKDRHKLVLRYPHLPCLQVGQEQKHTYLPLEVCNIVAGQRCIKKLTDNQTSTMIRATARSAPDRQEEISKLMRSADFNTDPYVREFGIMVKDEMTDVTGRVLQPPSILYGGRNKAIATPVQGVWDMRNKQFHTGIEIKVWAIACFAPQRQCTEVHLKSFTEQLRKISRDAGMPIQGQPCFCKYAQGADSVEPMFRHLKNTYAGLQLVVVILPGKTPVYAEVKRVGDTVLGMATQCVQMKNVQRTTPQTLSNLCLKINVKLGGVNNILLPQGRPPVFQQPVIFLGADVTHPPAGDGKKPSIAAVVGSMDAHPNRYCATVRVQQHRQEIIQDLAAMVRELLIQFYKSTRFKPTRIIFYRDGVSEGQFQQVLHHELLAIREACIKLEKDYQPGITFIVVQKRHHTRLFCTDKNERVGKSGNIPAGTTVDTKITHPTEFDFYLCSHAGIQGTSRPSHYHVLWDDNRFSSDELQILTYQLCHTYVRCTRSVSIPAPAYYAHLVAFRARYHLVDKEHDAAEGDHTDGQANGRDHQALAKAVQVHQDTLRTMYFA

Row | Binder | binding signal
11 | B1 | 0.538 fold enrichment over input
12 | B2 | 0.564 fold enrichment over input
13 | B3 | 0.59 fold enrichment over input
14 | B4 | 0.479 fold enrichment over input
15 | B5 | 0.51 fold enrichment over input
16 | B6 | 3.25 fold enrichment over input
17 | B7 | 0.573 fold enrichment over input
18 | B8 | 0.513 fold enrichment over input
19 | B9 | 0.5 fold enrichment over input
20 | B10 | 0.569 fold enrichment over input

Molecular target: AGO2 A367P (Homo sapiens, UniProt Q9UKV8 1-859, A367P;S387D;S824A;S828D;S831D;S834A)
Experiment: as above
Conditions: protein: recombinant; tags: His6 (N-terminal, pFastBac HTA)
How it was run: as §1

Chain of AGO2 A367P (Q9UKV8 whole entry A367P/S387D/S824A/S828D/S831D/S834A): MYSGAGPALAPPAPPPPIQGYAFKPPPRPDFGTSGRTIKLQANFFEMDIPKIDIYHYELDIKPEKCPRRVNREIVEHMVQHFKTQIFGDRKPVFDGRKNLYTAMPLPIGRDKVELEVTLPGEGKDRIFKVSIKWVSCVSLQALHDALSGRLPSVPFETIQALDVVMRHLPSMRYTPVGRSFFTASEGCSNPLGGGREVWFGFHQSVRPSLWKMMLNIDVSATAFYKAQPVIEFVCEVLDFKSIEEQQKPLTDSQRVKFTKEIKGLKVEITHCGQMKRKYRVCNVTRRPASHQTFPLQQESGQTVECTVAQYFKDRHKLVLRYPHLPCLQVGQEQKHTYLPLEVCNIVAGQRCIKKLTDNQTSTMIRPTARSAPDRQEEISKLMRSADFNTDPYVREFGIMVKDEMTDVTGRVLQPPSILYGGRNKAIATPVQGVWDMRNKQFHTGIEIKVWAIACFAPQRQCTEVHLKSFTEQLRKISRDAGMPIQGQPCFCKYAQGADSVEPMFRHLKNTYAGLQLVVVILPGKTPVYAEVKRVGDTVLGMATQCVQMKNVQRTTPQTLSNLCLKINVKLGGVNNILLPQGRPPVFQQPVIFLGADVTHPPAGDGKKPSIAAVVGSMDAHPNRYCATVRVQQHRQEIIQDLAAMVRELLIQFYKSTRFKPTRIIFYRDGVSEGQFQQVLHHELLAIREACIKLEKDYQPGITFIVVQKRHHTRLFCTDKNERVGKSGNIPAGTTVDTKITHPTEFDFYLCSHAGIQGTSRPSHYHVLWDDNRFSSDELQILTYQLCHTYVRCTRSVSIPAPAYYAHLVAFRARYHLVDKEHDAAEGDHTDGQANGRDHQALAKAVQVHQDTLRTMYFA

Row | Binder | binding signal
21 | B1 | 0.215 fold enrichment over input
22 | B2 | 0.22 fold enrichment over input
23 | B3 | 0.307 fold enrichment over input
24 | B4 | 0.249 fold enrichment over input
25 | B5 | 0.215 fold enrichment over input
26 | B6 | 2.69 fold enrichment over input
27 | B7 | 0.44 fold enrichment over input
28 | B8 | 0.227 fold enrichment over input
29 | B9 | 0.194 fold enrichment over input
30 | B10 | 0.255 fold enrichment over input

Molecular target: AGO2 T357M (Homo sapiens, UniProt Q9UKV8 1-859, T357M;S387D;S824A;S828D;S831D;S834A)
Experiment: as above
Conditions: protein: recombinant; tags: His6 (N-terminal, pFastBac HTA)
How it was run: as §1

Chain of AGO2 T357M (Q9UKV8 whole entry T357M/S387D/S824A/S828D/S831D/S834A): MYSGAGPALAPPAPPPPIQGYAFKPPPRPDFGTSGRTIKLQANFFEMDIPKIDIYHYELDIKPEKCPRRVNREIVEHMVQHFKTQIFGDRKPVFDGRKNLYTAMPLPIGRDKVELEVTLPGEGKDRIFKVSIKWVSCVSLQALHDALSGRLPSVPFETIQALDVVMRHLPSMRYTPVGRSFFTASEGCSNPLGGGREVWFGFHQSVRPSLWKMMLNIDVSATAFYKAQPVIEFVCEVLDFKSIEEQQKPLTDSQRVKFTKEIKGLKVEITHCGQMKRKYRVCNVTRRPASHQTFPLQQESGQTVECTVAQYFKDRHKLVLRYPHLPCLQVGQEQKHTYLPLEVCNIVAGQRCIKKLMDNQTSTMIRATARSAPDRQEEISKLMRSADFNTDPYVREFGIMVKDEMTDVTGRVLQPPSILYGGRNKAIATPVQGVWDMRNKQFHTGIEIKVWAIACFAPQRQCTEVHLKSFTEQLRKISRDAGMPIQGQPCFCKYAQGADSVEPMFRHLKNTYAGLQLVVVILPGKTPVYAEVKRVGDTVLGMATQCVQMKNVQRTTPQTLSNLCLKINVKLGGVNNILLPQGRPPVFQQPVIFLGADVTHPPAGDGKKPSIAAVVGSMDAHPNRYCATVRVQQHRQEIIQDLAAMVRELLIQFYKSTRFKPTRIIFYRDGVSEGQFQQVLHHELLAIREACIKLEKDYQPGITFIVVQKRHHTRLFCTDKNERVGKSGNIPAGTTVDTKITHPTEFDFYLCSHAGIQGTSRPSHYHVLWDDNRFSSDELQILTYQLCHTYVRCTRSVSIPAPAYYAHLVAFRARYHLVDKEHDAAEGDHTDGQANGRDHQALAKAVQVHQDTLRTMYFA

Row | Binder | binding signal
31 | B1 | 0.719 fold enrichment over input
32 | B2 | 0.646 fold enrichment over input
33 | B3 | 0.657 fold enrichment over input
34 | B4 | 0.602 fold enrichment over input
35 | B5 | 0.751 fold enrichment over input
36 | B6 | 1.03 fold enrichment over input
37 | B7 | 0.601 fold enrichment over input
38 | B8 | 0.632 fold enrichment over input
39 | B9 | 0.763 fold enrichment over input
40 | B10 | 0.637 fold enrichment over input

Molecular target: AGO2 F182del (Homo sapiens, UniProt Q9UKV8 1-859, S387D;S824A;S828D;S831D;S834A;del182-182)
Experiment: as above
Conditions: protein: recombinant; tags: His6 (N-terminal, pFastBac HTA)
How it was run: as §1

Chain of AGO2 F182del (Q9UKV8 other isoform, or with tags, fused parts or gaps S387D;S824A;S828D;S831D;S834A;del182-182): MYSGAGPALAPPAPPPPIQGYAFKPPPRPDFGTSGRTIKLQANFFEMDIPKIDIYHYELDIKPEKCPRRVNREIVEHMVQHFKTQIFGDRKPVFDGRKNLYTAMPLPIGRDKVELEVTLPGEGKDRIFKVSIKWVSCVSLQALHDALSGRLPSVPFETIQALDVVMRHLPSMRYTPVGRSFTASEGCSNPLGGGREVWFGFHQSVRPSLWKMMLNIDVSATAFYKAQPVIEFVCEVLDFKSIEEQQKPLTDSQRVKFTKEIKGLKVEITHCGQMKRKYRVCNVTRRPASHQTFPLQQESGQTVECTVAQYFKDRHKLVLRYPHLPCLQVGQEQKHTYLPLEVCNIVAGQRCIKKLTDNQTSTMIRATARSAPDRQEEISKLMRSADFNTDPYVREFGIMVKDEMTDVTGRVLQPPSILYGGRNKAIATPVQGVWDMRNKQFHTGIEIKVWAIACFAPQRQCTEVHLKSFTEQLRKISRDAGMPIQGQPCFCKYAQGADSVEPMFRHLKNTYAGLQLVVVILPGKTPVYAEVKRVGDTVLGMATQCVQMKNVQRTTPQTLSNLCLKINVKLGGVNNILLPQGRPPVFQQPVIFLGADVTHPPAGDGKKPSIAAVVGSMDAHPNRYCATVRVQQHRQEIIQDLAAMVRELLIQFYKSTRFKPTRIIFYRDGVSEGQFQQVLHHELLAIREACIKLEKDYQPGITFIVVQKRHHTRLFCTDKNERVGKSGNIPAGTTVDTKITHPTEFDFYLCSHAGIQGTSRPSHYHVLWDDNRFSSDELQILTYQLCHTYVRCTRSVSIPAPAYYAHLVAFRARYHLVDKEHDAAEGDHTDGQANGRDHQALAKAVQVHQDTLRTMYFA

Row | Binder | binding signal
41 | B1 | 0.236 fold enrichment over input
42 | B2 | 0.372 fold enrichment over input
43 | B3 | 0.717 fold enrichment over input
44 | B4 | 0.268 fold enrichment over input
45 | B5 | 0.169 fold enrichment over input
46 | B6 | 6.7 fold enrichment over input
47 | B7 | 1.57 fold enrichment over input
48 | B8 | 0.326 fold enrichment over input
49 | B10 | 0.446 fold enrichment over input
